This passage reports outcome and AC50 results from PubChem BioAssay (EPA / NIEHS).

As a reminder, the AC50 is the midpoint of the concentration-response curve, whichever way the signal moves.

Each structure is given as a SMILES string. Active and inactive are the calls of the source. The calls were made as follows: active = hit-call score of the fitted dose curve at least 0.9, where 1 is the maximum; inactive = score below 0.9.

The nature of this test: ATG_EGR_CIS: Attagene CIS-FACTORIAL HepG2 Assay for human Early Growth Response 1 (EGR1) (AID 2282938). The note with it: HepG2 Attagene CIS-FACTORIAL EGR reporter mRNA; actives raise or lower the signal. As for the experimental part: ATG_CIS is a cell-based, multiplexed-readout assay that uses HepG2, a human liver cell line, with measurements taken at 24 hours after chemical dosing in a 24-well plate.ATG_EGR_CIS is one of 52 assay component(s) measured or calculated from the ATG_CIS assay. It is designed to make measurements of mRNA induction, a form of inducible reporter, as detected with fluorescence intensity signals by Reverse transcription polymerase chain reaction (RT-PCR) and Capillary electrophoresis technology.Data from the assay component ATG_EGR_CIS was analyzed into 1 assay endpoint. This assay endpoint, ATG_EGR_CIS, was analyzed with bidirectional fitting relative to DMSO as the negative control and baseline of activity. Using a type of inducible reporter, measures of mRNA for gain or loss-of-signal activity can be used to understand the reporter gene at the transcription factor-level as they relate to the gene EGR1. Furthermore, this assay endpoint can be referred to as a primary readout, because this assay has produced multiple assay endpoints where this one serves a reporter gene function. To generalize the intended target to other relatable targets, this assay endpoint is annotated to the dna binding intended target family, where the subfamily is zinc finger.
Human liver HepG2 cells are transiently transfected with multiple reporter transcription units (MRTUs) in 6-well plates using FuGene 6 reagent (Roche; 3 ml FuGene/1 mg DNA). The MRTU constructs are regulated by a cis-regulating element (promoter). […] A major difference between the CIS and TRANS system is that in CIS activities of endogenous TFs are measured, whereas the TRANS assay evaluates changes in activities of exogenous, chimeric NR-Gal4 proteins. […] At the end of 24 hour incubation, total RNA was isolated using TriZol reagent (Invitrogen). The isolated RNA is then reverse-transcribed using oligo(dT) primer and Mo-MLV reverse transcriptase (Invitrogen) with DNAse I (Ambion) treatment for 30 min. The one-tenth of the produced cDNA was amplified by PCR using Taq DNA polymerase (Invitrogen) and two reporter sequence-specific primers. The PCR products were fluorescently labeled by primer extension with 6-arboxyfluorescein (6-FAM) 5'-labeled reporter sequence-specific primer (2 min at 95 C, 20 s at 68 C and 10 min at 72 C) and these products were digested with 5U of HpaI (New England Biolabs) for 2h at 37 C. The fragments were purified using Qiaquick PCR columns (Qiagen), analyzed on an ABI 3130xL genetic analyzer (Applied Biosystems) with peak positions identified by using a set of X-rhodamine (ROX)-labeled MapMarker1000 molecular weight standards (BioVentures). The raw capillary electrophoresis data was processed using Attagraph software (Attagene).
`O=S1(=O)OC(c2ccc(O)cc2)(c2ccc(O)cc2)c2ccccc21`: the compound was called inactive.

Turning to `CC(C)c1ccc(C#N)cc1`, the compound was classed as inactive.

Take `COC(=O)/C=C\C(=O)O`: the compound was classed as inactive.

As to `SCCc1cnccn1`, the result was inactive.

As for `CC1=Nc2ccc3ccccc3c2C1(C)C`, the compound was called inactive.

As for `N[C@H]1C(O)O[C@H](CO)[C@H](O)[C@@H]1O` (stereo not given in full), the compound was called inactive.

As to `NC(=O)OCC(COC(N)=O)c1ccccc1`, the result was inactive.

For the compound `CCCCCCCCCCc1ccccc1`, the compound was called inactive.

Regarding `CC(C)C1=CC2=CC[C@@H]3[C@](C)(CCC[C@@]3(C)C(=O)O)[C@H]2CC1`, the concentration at half-maximal activity (AC50) was 60.3 µM (active).

For the compound `Cn1c([N+](=O)[O-])cnc1COC(N)=O`, the compound was classed as inactive.

For `CC1=NC(C)OC1C` (stereo not given), the compound was classed as inactive.

`CCCCCCCCCCCCCOP(=O)(O)O`: the call was inactive.

`CC(C)=CCC/C(C)=C\C#N`: the compound was called inactive.

As to `CCCCC(CC)COC(=O)c1ccccc1` (stereo not given), the call was inactive.

With `O=c1[nH]c(=O)c2[nH]c(=O)[nH]c2[nH]1`, the compound was called inactive.

With `Cc1ccc(C(C)c2ccc(C)c(C)c2)cc1C`, the result was inactive.

With `C#CC1(O)CC[C@H]2[C@@H]3CCC4=CCCC[C@@H]4[C@H]3CC[C@@]21C` (stereo not given in full), the result was inactive.

With `CCCCC/C=C\C/C=C\CCCCCCCC(=O)OC`, the AC50 was 100 µM (active).

With `Nc1cccc(C(F)(F)F)c1`, the outcome was inactive.

In the case of `CCCCCCCOC(=O)CCC`, the call was inactive.

On to `COCCOCCOCCOCCOC`, for which the compound was classed as inactive.

For the compound `O=C1C(N(CO)C(=O)NCO)N(CO)C(=O)N1CO` (stereo not given), the call was inactive.

`CNC(=S)N(C)C`: the compound was classed as inactive.

Regarding `CCCCCc1ccc(Cl)cc1`, the compound was classed as inactive.

Turning to `C=CC(=O)OCC(Br)CBr` (stereo not given), the concentration at half-maximal activity (AC50) was 52.8 µM (active).

`CC(C)(c1cc(Br)c(OCCO)c(Br)c1)c1cc(Br)c(OCCO)c(Br)c1`: the AC50 is 10.5 µM (active).

As for `O=C(O)CCCCCCCCCC(=O)O`, the call was inactive.

Take `CC(C)c1ccc2cc(C(C)C)ccc2c1`: the result was inactive.

For the compound `N=c1ccn2c(n1)O[C@H]1[C@H](O)[C@@H](CO)O[C@H]12`, the result was inactive.

For `C=COCCCC`, the compound was classed as inactive.

For `Cc1cccc(C(=O)O)c1`, the outcome was inactive.

As to `O=c1cc(-c2ccccc2)oc2ccccc12`, the AC50 was 82.1 µM (active).

For `C=C(C)C(=O)OCC(C)C`, the compound was called inactive.

For the compound `C=C[Si](C)(C)O[Si](C)(C)C=C`, the compound was classed as inactive.

Consider `COc1ccc(NC(C)=O)cc1N`, for which the result was inactive.

For the compound `CCC(CC)C(=O)O`, the call was inactive.

Regarding `CN(C)CCCN(C)C`, the outcome was inactive.

For the compound `Nc1ccc(Oc2ccc(N)c(N)c2)cc1`, the compound was called inactive.

Take `O=C(Nc1ccccc1)c1ccccc1O`: the compound was called inactive.

For the compound `OC1CCCCCCCCCCC1`, the call was inactive.
